Growth data for twelve compounds are collected here from PubChem BioAssay (NCI).

“And” between values parts separate entries of the source, which are not always exact repeats. Identical values can stand only once. The panel holds about 83,000 compounds, 20% with a hit somewhere; the sample as a whole holds those more often.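 48-hour exposure, single concentration, 96-well plates; percent growth endpoint where 0 means no net growth. Active: below 10.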 The source made the active and inactive calls.

Test systems include SR leukemia; OVCAR-8 ovarian; OVCAR-4 ovarian; SK-OV-3 ovarian; IGROV1 ovarian; OVCAR-3 ovarian; HS 578T breast; NCI/ADR-RES ovarian; RPMI-8226 leukemia; OVCAR-5 ovarian.
Common to all, as to assay: NCI-60 one-dose screen, 48 h (100 = growth as untreated, 0 = no growth, -100 = all killed)
What all share (conditions): 10 µM unless noted

With `CCN(CC)CCNC(=O)c1ccc(NCN2C(=O)NC(c3ccccc3)(c3ccccc3)C2=O)cc1`, the growth in the test with SR leukemia is 99.5% (inactive) and 113% (inactive); in the test with OVCAR-8 ovarian, 99.9% (inactive) and 111% (inactive); with OVCAR-4 ovarian, 105% (inactive) and 104% (inactive); with SK-OV-3 ovarian it was 123% (inactive) and 90.9% (inactive); with IGROV1 ovarian it was 144% (inactive) and 107% (inactive); in the test with OVCAR-3 ovarian, 110% (inactive) and 98.8% (inactive). Moreover, the growth is 98.4% (inactive) and 103% (inactive) in the test with HS 578T breast; 107% (inactive) and 111% (inactive) in the test with NCI/ADR-RES ovarian.
Take `CC(=O)Oc1ccc(C2(c3ccc(OC(C)=O)cc3)C(=O)Nc3ccccc32)cc1`: the growth with RPMI-8226 leukemia was 108% (inactive) and 75.1% (inactive); in the test on OVCAR-8 ovarian, 27.1% (inactive) and 25.5% (inactive); in the test with OVCAR-5 ovarian, 103% (inactive) and 89.5% (inactive); with SK-OV-3 ovarian, 115% (inactive) and 114% (inactive); in the test on IGROV1 ovarian, 65% (inactive) and 46.1% (inactive); with OVCAR-3 ovarian, -1.41% (active) and -3.11% (active). Besides, the growth is -18.5% (active) and -15.5% (active) in the test with HS 578T breast; 16.6% (inactive) and -4.21% (active) in the test on NCI/ADR-RES ovarian.
With `Cc1cc(O)c(C(C)C)cc1N=O`, the growth with OVCAR-8 ovarian was 102% (inactive) and 92.1% (inactive); with OVCAR-5 ovarian, 101% (inactive) and 108% (inactive); in the test on OVCAR-4 ovarian, 109% (inactive) and 111% (inactive); in the test on SK-OV-3 ovarian it was 96.4% (inactive) and 105% (inactive); with IGROV1 ovarian, 124% (inactive) and 112% (inactive); with OVCAR-3 ovarian, 109% (inactive) and 88.8% (inactive). The growth with HS 578T breast is 104% (inactive) and 114% (inactive); in the test on NCI/ADR-RES ovarian, 98.7% (inactive) and 106% (inactive).
With `COc1ccc(-n2[nH]c3c(cnc4ccccc43)c2=O)cc1`, the growth in the test on RPMI-8226 leukemia was 75.7% (inactive) and 106% (inactive); with OVCAR-8 ovarian, 101% (inactive) and 99.7% (inactive); in the test with OVCAR-4 ovarian it was 111% (inactive) and 97.6% (inactive); in the test with SK-OV-3 ovarian, 105% (inactive) and 99.4% (inactive); with IGROV1 ovarian it was 87.6% (inactive) and 115% (inactive); in the test on OVCAR-3 ovarian, 100% (inactive) and 116% (inactive). Moreover, the growth in the test with HS 578T breast is 117% (inactive) and 97.5% (inactive); in the test with NCI/ADR-RES ovarian, 78.5% (inactive) and 101% (inactive).
Take `ON=C(C1CCCCC1)C1CCCCC1`: the growth was 107% (inactive) with OVCAR-8 ovarian; 89.5% (inactive) in the test on OVCAR-5 ovarian; 107% (inactive) with OVCAR-4 ovarian; 106% (inactive) in the test on SK-OV-3 ovarian; 102% (inactive) in the test on IGROV1 ovarian; 105% (inactive) with OVCAR-3 ovarian. In addition, the growth in the test on HS 578T breast was 101% (inactive); in the test on NCI/ADR-RES ovarian, 103% (inactive).
As for `COc1ccc([N+](=O)[O-])cc1OC`, the growth in the test on RPMI-8226 leukemia is 106% (inactive); in the test with OVCAR-8 ovarian, 89.6% (inactive) and 94.5% (inactive); with OVCAR-5 ovarian, 101% (inactive) and 98.3% (inactive); in the test with OVCAR-4 ovarian, 104% (inactive); with SK-OV-3 ovarian, 114% (inactive) and 119% (inactive); in the test with IGROV1 ovarian it was 111% (inactive) and 109% (inactive). Also, the growth in the test on OVCAR-3 ovarian was 113% (inactive) and 114% (inactive); in the test on HS 578T breast it was 112% (inactive) and 132% (inactive); in the test on NCI/ADR-RES ovarian it was 102% (inactive) and 104% (inactive).
With `CC(C)(C)C1=CC(=O)C(C(C)(C)C)=CC1=O`, the growth with RPMI-8226 leukemia is 86.9% (inactive) and 102% (inactive); in the test with OVCAR-8 ovarian it was 91.5% (inactive) and 96.5% (inactive); with OVCAR-5 ovarian it was 109% (inactive); with OVCAR-4 ovarian, 93.3% (inactive) and 118% (inactive); with SK-OV-3 ovarian, 93.6% (inactive) and 102% (inactive); in the test on IGROV1 ovarian, 95.5% (inactive) and 110% (inactive). Also, the growth with OVCAR-3 ovarian is 111% (inactive) and 110% (inactive); in the test on HS 578T breast, 104% (inactive); with NCI/ADR-RES ovarian, 108% (inactive).
With `N=C(N)N1CCc2ccccc2C1`, the growth was 74.5% (inactive) and 80.8% (inactive) in the test on RPMI-8226 leukemia; 89.9% (inactive) and 103% (inactive) with OVCAR-8 ovarian; 88.4% (inactive) with OVCAR-5 ovarian; 95.4% (inactive) and 117% (inactive) in the test with OVCAR-4 ovarian; 101% (inactive) and 107% (inactive) with SK-OV-3 ovarian; 102% (inactive) in the test on IGROV1 ovarian. Further, the growth with OVCAR-3 ovarian is 104% (inactive) and 101% (inactive); with HS 578T breast, 85.9% (inactive) and 98.4% (inactive); in the test on NCI/ADR-RES ovarian it was 92.9% (inactive) and 114% (inactive).
With `CC1=CC(=O)C=CC1=Nc1ccc(N(C)C)cc1`, the growth with RPMI-8226 leukemia was 66.5% (inactive) and -4.07% (active); in the test on OVCAR-8 ovarian, 85.7% (inactive) and 52% (inactive); in the test on OVCAR-5 ovarian, 140% (inactive) and 83.9% (inactive); in the test on OVCAR-4 ovarian, 44.9% (inactive) and 21.1% (inactive); with SK-OV-3 ovarian, 94.2% (inactive) and 71.8% (inactive); in the test on IGROV1 ovarian, 88.5% (inactive) and 49.4% (inactive). Also, the growth with OVCAR-3 ovarian was 69.4% (inactive) and -93.6% (active); in the test on HS 578T breast it was 109% (inactive); in the test on NCI/ADR-RES ovarian, 78.1% (inactive) and 37.9% (inactive).
For the compound `CC1(C)OC(=O)C(=Cc2ccc(C#N)cc2)C(=O)O1`, the growth in the test with RPMI-8226 leukemia is 101% (inactive) and 103% (inactive); with OVCAR-8 ovarian, 94.5% (inactive) and 97.8% (inactive); with OVCAR-5 ovarian it was 107% (inactive) and 113% (inactive); in the test with SK-OV-3 ovarian, 104% (inactive) and 106% (inactive); in the test with IGROV1 ovarian, 107% (inactive) and 105% (inactive); in the test with OVCAR-3 ovarian, 111% (inactive) and 105% (inactive). For the same compound, the growth in the test with HS 578T breast was 99.3% (inactive) and 104% (inactive); in the test with NCI/ADR-RES ovarian, 106% (inactive) and 110% (inactive).
In the case of `Cc1cc(=NO)cc(C)n1O`, the growth was 103% (inactive) with RPMI-8226 leukemia; 111% (inactive) with OVCAR-8 ovarian; 117% (inactive) in the test with OVCAR-5 ovarian; 106% (inactive) in the test on OVCAR-4 ovarian; 104% (inactive) with SK-OV-3 ovarian; 114% (inactive) in the test on IGROV1 ovarian. The growth in the test with OVCAR-3 ovarian was 104% (inactive); in the test on HS 578T breast, 103% (inactive); in the test with NCI/ADR-RES ovarian, 114% (inactive).
As to `COc1ccc(C(=O)C(O)c2ccc(OC)cc2)cc1` (configuration not stated), the growth is 112% (inactive) and 106% (inactive) in the test with RPMI-8226 leukemia; 99.8% (inactive) and 101% (inactive) in the test with OVCAR-8 ovarian; 111% (inactive) and 109% (inactive) with OVCAR-5 ovarian; 103% (inactive) and 102% (inactive) in the test with OVCAR-4 ovarian; 106% (inactive) and 101% (inactive) in the test with SK-OV-3 ovarian; 102% (inactive) and 110% (inactive) in the test with IGROV1 ovarian. Also, the growth was 112% (inactive) and 107% (inactive) in the test with OVCAR-3 ovarian; 112% (inactive) and 102% (inactive) in the test on HS 578T breast; 102% (inactive) with NCI/ADR-RES ovarian.
